Reference: PubChem BioAssay AID1159580 (chemical genetic matrix, 2015)
The whole screen tested about 5,500 compounds, of which about 2,000 (36%) were called active. Roughly 18% stayed inconclusive and do not appear here. Cut-off read from the data, not from the text of the source: active = normalized growth mostly below about 0.91 (no sharp cut-off); inconclusive = no clear call, values can overlap the other calls; inactive = mostly above about 0.92. This is one part of the list.

Test: chemical genetic growth profiling, strain panel (AID 1159580);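 note: tested at 20 µM; growth read once vehicle control cultures reached saturation at 30 °C; 1 = growth at the plate median or of vehicle wells; lower values mean less growth of the strain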
Conditions: S. cerevisiae deletion strains, growth OD

Measured: normalized growth

CN(C)c1ccc(/C=C/c2ccc3ccccc3[n+]2C)cc1
active: locus YHR030C, strain SLT2, active compounds read low 0.532 | locus YHR079C, strain IRE1, active compounds read low 0.49 | locus YLR113W, strain HOG1, active compounds read low 0.677 | locus YNL020C, strain ARK1, active compounds read low 0.61 | locus YNL307C, strain MCK1 (second series), active compounds read low 0.589 | locus YOR231W, strain MKK1, active compounds read low 0.548 | locus YPL256C, strain CLN2, active compounds read low 0.626
inactive: locus YAR019C, strain CDC15, active compounds read low 0.966 | locus YBL105C, strain PKC1, active compounds read low 0.961 | locus YBR135W, strain CKS1, active compounds read low 0.974 | locus YBR136W, strain MEC1, active compounds read low 0.956 | locus YBR160W, strain CDC28, active compounds read low 0.959 | locus YDL017W, strain CDC7, active compounds read low 0.969 | locus YDL028C, strain MPS1, active compounds read low 0.976 | locus YDL101C, strain DUN1, active compounds read low 0.988 | locus YDL108W, strain KIN28, active compounds read low 0.965 | locus YDL132W, strain cdc53, active compounds read low 0.975 | locus YDL214C, strain PRR2, active compounds read low 0.817 | locus YDR052C, strain DBF4, active compounds read low 0.954 | locus YDR054C, strain cdc34, active compounds read low 0.965 | locus YDR226W, strain ADK1, active compounds read low 0.961 | locus YDR477W, strain SNF1, active compounds read low 0.83 | locus YER123W, strain YCK3, active compounds read low 0.799 | locus YER133W, strain GLC7, active compounds read low 0.801 | locus YFL009W, strain cdc4, active compounds read low 0.976 | locus YFL029C, strain CAK1, active compounds read low 0.978 | locus YFR003C, strain YPI1, active compounds read low 0.959 | locus YFR019W, strain FAB1, active compounds read low 0.87 | locus YFR028C, strain CDC14, active compounds read low 0.967 | locus YGR040W, strain KSS1, active compounds read low 0.798 | locus YGR052W, strain FMP48, active compounds read low 0.745 | locus YGR092W, strain DBF2, active compounds read low 0.775 | locus YHR082C, strain KSP1, active compounds read low 0.806 | locus YHR205W, strain SCH9, active compounds read low 0.64 | locus YIL147C, strain SLN1, active compounds read low 0.959 | locus YJL095W, strain BCK1, active compounds read low 0.666 | locus YJL128C, strain PBS2, active compounds read low 0.943 | locus YJL157C, strain FAR1, active compounds read low 0.733 | locus YJR016C, strain ILV3, active compounds read low 0.983 | locus YJR066W, strain TOR1 (second series), active compounds read low 0.928 | locus YJR066W, strain TOR1, active compounds read low 0.607 | locus YKL048C, strain ELM1, active compounds read low 0.899 | locus YKL067W, strain YNK1, active compounds read low 0.798 | locus YKL101W, strain HSL1, active compounds read low 0.815 | locus YKL193C, strain SDS22, active compounds read low 0.982 | locus YKL203C, strain TOR2, active compounds read low 0.823 | locus YLR133W, strain CKI1, active compounds read low 0.816 | locus YLR403W, strain SFP1, active compounds read low 0.672 | locus YML070W, strain DAK1, active compounds read low 0.811 | locus YMR001C, strain CDC5, active compounds read low 0.978 | locus YMR205C, strain PFK2 (second series), active compounds read low 0.887 | locus YMR277W, strain FCP1, active compounds read low 0.976 | locus YNL006W, strain LST8, active compounds read low 0.979 | locus YNL161W, strain CBK1, active compounds read low 0.977 | locus YNL183C, strain NPR1, active compounds read low 0.782 | locus YNL207W, strain RIO2, active compounds read low 0.962 | locus YNL222W, strain SSU72, active compounds read low 0.968 | locus YOL078W, strain AVO1, active compounds read low 0.984 | locus YOL136C, strain PFK27, active compounds read low 0.786 | locus YOR061W, strain CKA2, active compounds read low 0.69 | locus YOR119C, strain RIO1, active compounds read low 0.833 | locus YOR329C, strain SCD5, active compounds read low 0.965 | locus YPL031C, strain PHO85, active compounds read low 0.807 | locus YPL153C, strain RAD53, active compounds read low 0.833 | locus YPL204W, strain HRR25, active compounds read low 0.726 | locus YPL209C, strain IPL1, active compounds read low 0.966 | locus YPR025C, strain CCL1, active compounds read low 0.969 | locus YPR106W, strain ISR1, active compounds read low 0.977 | locus YPR111W, strain DBF20, active compounds read low 0.96 | strain NNK1, active compounds read low 0.97 | strain TSCII, active compounds read low 0.966
